INS-1E GSIS act: primary screen for activators of insulin secretion dependent on glucose, INS-1E cells, GLuc reporter luminescence | INS-1E GLuc reporter insulin secretion, 2-3 h | activation, % at 16.6 µM | 370,000 compounds, 0.61% hits | AID 743287;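 active means lowest replicate activation of at least 40%, so every replicate reaches that level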;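 further: 0% = median of neutral control wells and 100% = median of IBMX positive control wells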
MITF act: MITF TRPM1 promoter activation in melanoma cells | SK-MEL-5 TRPM1-promoter luciferase, 24 h; % of positive control, neutral wells = 0 | activation, % at 12.5 µM | 300,000 compounds, 0.75% hits | AID 588334;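 active means mean activation of at least 80% with every replicate also reaching 80%; inconclusive means mean reaches 80% but some replicate falls short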;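 further: 0% = neutral control wells and 100% = parthenolide positive control wells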
Env fusion inh: HIV envelope-mediated fusion inhibition; inhibition, % at 12.3 µM; HeLa-JRFL Env/CEM21 cell fusion, luciferase; AID 651610; 360,000 compounds, 1.1% hits;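 active means mean replicate inhibition score of at least 50 and every replicate individually at or above 50; inconclusive means only one of the two criteria met; inactive means mean below 50 and not all replicates reaching 50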;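 further: 0% = plate neutral controls and 100% = maraviroc near 300 nM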
Wnt bcat act: activators of Wnt/beta-catenin signaling. Wnt/beta-catenin reporter cell assay, activator, plate reader. activation, % at 9.35 µM. 300,000 compounds, 1.2% hits; in the data active means activation above about 30%, passing the limit was not always enough; inconclusive means no clear call, values can overlap the other calls;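 further: 0% = neutral control wells and 100% = positive control wells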
F508del corr: correctors of CFTR F508del function in bronchial epithelial cells | CFBE cells, YFP halide quenching; stimulated with forskolin plus potentiator P3; % fluorescence drop versus neutral controls | activity (quench increase), % at 7.58 µM | AID 720511 | 350,000 compounds, 0.36% hits;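 active means mean added fluorescence quench of at least 8% versus neutral control, with both replicates also reaching 8%; inconclusive means only one of the mean or replicate conditions met; inactive means mean below 8% and not both replicates reaching 8%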;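 further: cells transiently co-express mutant CFTR-F508del with the halide-sensitive YFP; corrector assay measuring rescue of mutant channel to the surface after 24 h compound exposure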
* hit, by the source's call; u = inconclusive; x = no result shown; [ ] = another dose, or the depositor's remark. Only some compounds are listed: those with a hit (about 2.7% of all), similar ones and a draw of the others.

SMILES | INS-1E GSIS act | MITF act | Env fusion inh | Wnt bcat act | F508del corr
COC(CNC(=O)[C@H](CSCc1ccccc1)N1Cc2ccccc2C1=O)OC | -5 | -3 | -2 | 1 | -3
COc1cccc(NC(=O)N2C[C@@H](O)COC[C@@H]3O[C@@H](CC(=O)NC4Cc5ccccc5C4)CC[C@H]32)c1 | -2 | x | -10[16.7 µM] | x | 1
C[C@H](CO)N1C[C@H](C)[C@@H](CN(C)S(=O)(=O)c2cn(C)cn2)OCCCC[C@H](C)Oc2ccc(NC(=O)NC3CCCCC3)cc2C1=O | -3 | x | -4[16.7 µM] | x | 3
c1ccc(CSCc2nc3ccccc3[nH]2)cc1 | -3 | 111* | -36 | x | x
CS(=O)(=O)N1[C@H](C(=O)NCC2CC2)[C@@H](CO)[C@@H]2Cn3c(ccc(-c4ccccc4F)c3=O)[C@@H]21 | -2 | x | x | x | -1
COc1ccc(CNC(=O)Cc2nn(C)c(=O)c3ccccc23)cc1 | x | -6 | x | x | x
O=C(C[C@@H]1CC[C@@H]2[C@H](COC[C@@H](O)CN2Cc2ccccc2)O1)NCCCN1CCOCC1 | 7 | x | x | x | 0
CC(=O)N(C)C[C@H]1Oc2ccc(N)cc2CC(=O)N(C)C[C@@H]1C | -5 | x | x | x | x
CCC(C)N(C(=O)c1csnn1)C(C(=O)NC1CCCC1)c1ccc(F)cc1 (stereo not drawn) | 5 | x | 26 | -1 | -1
CC(C)CCN(C(=O)c1csnn1)C(C(=O)NC1CCCCC1)c1ccc(F)cc1 (stereo not drawn) | -22 | 14 | 59* | -2 | 1
O=[N+]([O-])c1ccccc1/C=C\C=N\N1CCN(c2ccccc2)CC1 | -5 | 13 | 8 | 25 | -1
CCC(=O)N(C)C[C@H]1Oc2ncc(Br)cc2C(=O)N([C@@H](C)CO)C[C@H]1C | 35 | x | -3[16.7 µM] | x | -2
O=S(=O)(c1ccc2c(c1)C(=NO)c1cc(S(=O)(=O)N3CCCCC3)ccc1-2)N1CCCCC1 | x | x | 126* | -34 | x
Nc1c(C(=O)N2CCCC2)sc2nc(-c3ccccc3)ccc12 | x | 103* | -103 | 49* | -2
CN1CCCCCC1C(=O)N1CCC(N2CCC(C(=O)N3CCOCC3)CC2)CC1 (stereo not drawn) | 49* | -2 | -4 | 2 | -1
CCOc1ccc(NS(=O)(=O)c2cc(NC(=O)CCNC(=O)c3ccco3)ccc2OC)cc1 | 2 | -1 | -48 | -1 | 32*
CCC(=O)N(C)C[C@@H]1Oc2cc(-c3ccncc3)ccc2S(=O)(=O)N([C@@H](C)CO)C[C@H]1C | 1 | x | -3[16.7 µM] | x | -2
C=CC[C@@H](CC(=O)N(CCO)Cc1ccccc1)C(=O)N[C@H](COC(=O)[C@H](CC=C)CC(=O)OC(C)(C)C)Cc1c[nH]c2ccccc12 | -17 | -25 | -176 | -3 | 8.5*
COc1ccc(-c2cc3cc(F)ccc3cn2)cc1 | 2 | 67 | -157 | 43* | 2
C=CCNC(=O)COc1coc(CN2CCN(C(=O)c3ccco3)CC2)cc1=O | 49* | -6 | -1 | 0 | 2
O=C(Nc1ccc(Oc2ccccc2)cc1)c1csc([C@H]2C[C@H](O)[C@@H](CO)O2)n1 | x | x | 68* | -8 | -1
CCCCOc1ccc(CSc2n[nH]c(C)n2)cc1 | x | 93* | -83 | x | x
Nc1nn(-c2ccccc2)c(N)c1N=Nc1cccc(F)c1 | 7 | x | -487 | 20 | 11*
CNC[C@@H]1Oc2c(N)cccc2C(=O)N([C@@H](C)CO)C[C@@H]1C | 11 | x | 62*[16.7 µM] | x | -1
C=CCNc1ncnc2c1ncn2[C@H]1CN(Cc2cc(OC)c(OC)c(OC)c2)C[C@@H](CO)O1 | 42* | x | 21 | 0 | 4
SMILES | INS-1E GSIS act | MITF act | Env fusion inh | Wnt bcat act | F508del corr
C[C@@H]1CN([C@@H](C)CO)C(=O)c2cc(C#CC3CCCC3)cnc2O[C@@H]1CN(C)C(=O)c1ccncc1 | 0 | x | -3[16.7 µM] | x | 2
COC(=O)C1=C(C)N(Cc2cccc(C(F)(F)F)c2)C(=NCc2ccc(C(F)(F)F)cc2)NC1c1ccc(Cl)cc1 (stereo not drawn) | x | x | u | -28 | -1
C[C@H](CO)N1C[C@H](C)[C@H](CN(C)S(=O)(=O)c2ccccc2)Oc2ccc(NS(=O)(=O)c3ccccc3)cc2CC1=O | 1 | x | 91*[16.7 µM] | x | -3
O=C(Nc1cc(Cl)cc(Cl)c1)c1cnn2cccnc12 | x | 18 | -70 | -4 | x
COC(=O)CCC(=O)COc1ccccc1C#N | x | 16 | -39 | x | x
CSc1nnc(-c2ccncc2)n1/N=C/c1cn(-c2ccccc2)nc1-c1ccc(Cl)cc1 | -23 | x | 18 | 11 | 0
